Compound activity deposited in PubChem BioAssay by several laboratories.
CYP2C9 inhib – inhibitors of human CYP2C9; P11712; CYP2C9 Supersomes, luciferin-H conversion, luminescence; inhibition, % at 5 µM; 96,000 compounds, 20% hits; AID 777;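 active = blocking of liver enzyme CYP2C9 beyond about 50% at 5 µM, limit read from the data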
Target sequence (P11712 whole entry, looked up): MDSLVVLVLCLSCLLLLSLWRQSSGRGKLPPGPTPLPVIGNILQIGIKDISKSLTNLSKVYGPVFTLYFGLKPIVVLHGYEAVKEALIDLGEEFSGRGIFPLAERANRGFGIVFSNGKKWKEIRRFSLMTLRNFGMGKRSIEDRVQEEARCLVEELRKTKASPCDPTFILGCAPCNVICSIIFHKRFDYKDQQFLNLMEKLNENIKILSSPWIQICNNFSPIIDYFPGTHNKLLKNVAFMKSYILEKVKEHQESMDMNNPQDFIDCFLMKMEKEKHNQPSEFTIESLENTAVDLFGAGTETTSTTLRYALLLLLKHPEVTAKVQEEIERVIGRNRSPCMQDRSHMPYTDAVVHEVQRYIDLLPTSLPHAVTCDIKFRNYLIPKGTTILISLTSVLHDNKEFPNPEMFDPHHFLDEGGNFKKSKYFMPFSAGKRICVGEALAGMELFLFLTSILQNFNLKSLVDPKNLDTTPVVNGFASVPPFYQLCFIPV
CYP2C9 act – CYP2C9 (human) activation; recombinant CYP2C9, luciferin-H conversion, luminescence; active compounds read high; factor 1 = untreated enzyme, 0 = blocked; activation factor at 5 µM; 96,000 compounds, 1.4% hits;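 active = activation factor of 2 or more for CYP2C9 at a 5 µM dose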;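 also: 0 = sulfaphenazole-blocked wells and 1 = vehicle-only wells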
CYP2C19 inh – inhibitors of human CYP2C19. 96,000 compounds, 21% hits. inhibition, % at 5 µM. P33261. CYP2C19 Supersomes, luciferin-H EGE luminescence, 30 min. AID 778;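 active = CYP2C19 inhibition above a set limit at 5 µM in the primary screen, cut at about 50% in these data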;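 also: plate controls were negative control wells for no effect and 2.5 mM tranylcypromine positive control for full effect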
Measles CPE – protection of cells from measles virus | Measles virus-infected cells, CPE protection, absorbance | 140,000 compounds, 1.5% hits | protection (pct of control), % at 4 µM | AID 841; in the data active = protection mostly above about 24%, no sharp cut-off; inactive = mostly below about 26%
CYP2C19 activ – increases human CYP2C19 enzyme activity. P33261. recombinant CYP2C19, luciferin-H EGE luminescence; active compounds read high; 0 = fully inhibited enzyme, 1 = untreated enzyme. activation factor at 5 µM. 96,000 tested, under 10 active;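 active = activation factor of at least 2 at 5 µM in the primary screen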;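 also: 0 = wells with 2.5 mM tranylcypromine and 1 = vehicle-only wells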
Starred values were filed as active, the others as inactive; . = not tested or not shown. Hits are enriched below; roughly 22% of the tested compounds scored in any of these assays.

SMILES	CYP2C9 inhib	CYP2C9 act	CYP2C19 inh	Measles CPE	CYP2C19 activ
N#Cc1ccc(NC(=O)C2CC(c3ccc(F)cc3)=NO2)cc1 (stereo not drawn)	9	0.9	8	0	0.9
c1ccc(-c2nnc(-c3ccco3)n2-c2ccccc2)cc1	.	.	.	24	.
CCn1c(SCC(=O)Nc2cc(C)on2)nnc1-c1cccnc1	9	0.9	31	22	0.7
CCCc1nc(SCC(=O)N2CCC(Cc3ccccc3)CC2)c2c(=O)n(C)c(=O)n(C)c2n1	95*	0.1	66*	0	0.3
CCC(=O)N1CCc2cc(S(=O)(=O)N3CCN(C(=O)c4ccco4)CC3)ccc21	22	0.8	14	8	0.9
Nn1c(SC/C=C/c2ccccc2)nnc1-c1ccco1	-10	1.1	29	26	0.7
CC1CN(C(=O)c2cccs2)CCN1C(=O)c1cccs1 (stereo not drawn)	89*	0.1	96*	16	0
CCCCNC(=O)NNC(=O)COc1cc(C)cc(C)c1	.	.	.	6	.
COC(=O)C1C(=O)c2c([nH]c(C(=O)OC3CCCCCC3)c2C)CC1C (stereo not drawn)	-7	1.1	-19	38	1.2
COc1ccc(S(=O)(=O)N/N=C/c2ccc(OCCN3CCOCC3)c(OC)c2)cc1	.	.	.	9	.
O=C(CCNC(=O)c1ccccc1Cl)Nc1cccc(C(F)(F)F)c1	.	.	.	10	.
COc1ccc(C(C(=O)NC2CCCCC2)N(Cc2cccs2)C(=O)Cc2c[nH]c3ccccc23)cc1OC (stereo not drawn)	85*	0.1	-5	12	1
CC(C)NC(=O)NC(=O)CSc1ncc(C(F)(F)F)cc1Cl	-6	1.1	20	7	0.8
CC(C)Nc1nc(NC(C)(C)C)nc(Oc2ccc(=O)n(-c3ccccc3)n2)n1	11	0.9	6	28	0.9
O=C(Nc1ccccc1)OCc1ccccn1	9	0.9	51*	5	0.5
O=C(Nc1ccc(N2CCOCC2)c(C(=O)O)c1)c1ccco1	-7	1.1	-3	4	1
c1ccc(Cn2cnc3ccccc32)cc1	.	.	.	8	.
CC(Sc1nc2c(c(=O)n(C)c(=O)n2C)n1Cc1cc2c(cc1Cl)OCO2)C(=O)O (stereo not drawn)	25	0.8	-9	53*	1.1
Cc1cc(-c2ccc(Cl)s2)n[nH]1	21	0.8	27	11	0.7
CCCCNC(=O)CCCn1c(=O)[nH]c2ccc(Br)cc2c1=O	12	0.9	12	10	0.9
c1ccc(Nc2c3c(nc4ncnn24)CCC3)cc1	4	1	0	13	1
O=c1c2ccsc2ncn1Cc1cccc(C(F)(F)F)c1	53*	0.5	35	17	0.6
CCC(C(=O)OCC(=O)Nc1ccc(Cl)c(S(=O)(=O)N(C)C)c1)c1ccccc1 (stereo not drawn)	.	.	.	4	.
CCc1nnc(NC(=O)CSc2nccn2-c2ccccc2)s1	.	.	.	10	.
CCN(CC)S(=O)(=O)c1ccc2c3c(cccc13)C(=O)N2	7	0.9	89*	12	0.1
SMILES	CYP2C9 inhib	CYP2C9 act	CYP2C19 inh	Measles CPE	CYP2C19 activ
O=C(c1ccccc1C(=O)N1CCN(c2ccccc2)CC1)N1CCN(c2ccccc2)CC1	70*	0.3	32	17	0.7
NC(=O)c1ccc(NC(=O)c2ccccc2S(=O)(=O)c2ccccc2[N+](=O)[O-])cc1	.	.	.	5	.
COc1ccc(C(=O)CC(Nc2ccc([N+](=O)[O-])cc2)c2ccc(OC)cc2)cc1 (stereo not drawn)	68*	0.3	43	11	0.6
Nn1c(COc2cccc(Br)c2)nnc1SCC(=O)N1CCc2ccccc2C1	4	1	52*	7	0.5
c1ccc2c(c1)CCCN2Cc1nnnn1C1CCCC1	59*	0.4	96*	3	0
Cc1occc1-c1nnc(SCC(=O)NCCc2ccccc2)n1Cc1ccccc1	55*	0.5	32	30	0.7
COC(=O)C(Cc1cnc(Cl)s1)(C(=O)OC)c1ccc([N+](=O)[O-])cc1[N+](=O)[O-]	67*	0.3	79*	27	0.2
COC(=O)c1ccc(CSc2nnc(-c3c[nH]c4ccccc34)n2-c2ccccc2)cc1	.	.	.	54*	.
CC(C)CNC(=O)NC(=O)COc1ccc(C=O)cc1	83*	0.2	95*	2	0.1
Cc1ccc(C)c(S(=O)(=O)Nc2ccc(S(=O)(=O)Nc3onc(C)c3C)cc2)c1	71*	0.3	14	10	0.9
Cc1ccc(N2C(=O)CSC2c2cccnc2)cc1F (stereo not drawn)	-6	1.1	12	9	0.9
COc1ccccc1NS(=O)(=O)c1cccc(C(=O)OCC(=O)Nc2cc(C)on2)c1	38	0.6	40	18	0.6
O=[N+]([O-])c1ccc(C2CCCC/C2=N/OCc2ccc(F)cc2)c([N+](=O)[O-])c1 (stereo not drawn)	25	0.7	34	4	0.7
Cc1ccc(N2C(=O)C(Cl)=C(N3CCOCC3)C2=O)cc1Cl	.	.	.	8	.
CCOC(=O)Cc1csc(NC(=O)c2ccc(Br)s2)n1	100*	0	78*	15	0.2
N#Cc1ccc(-c2ccc3c(c2)OCO3)nc1SCC(=O)OCc1ccccc1	92*	0.1	-24	4	1.2
Cc1ccc(C(CC(=O)NCc2ccco2)c2ccccc2)c(O)c1 (stereo not drawn)	46	0.5	61*	4	0.4
CCNC(=O)CSc1nnc(-c2ccccc2)n1-c1ccc(OCC)cc1	60*	0.4	29	8	0.7
O=C(Cn1c(NCCO)nc2ccccc21)c1cccs1	-4	1	-4	7	1
Cc1ccc2c(c1)CCCN2C(=O)c1ccncc1	.	.	.	10	.
COc1ccc(NC(=O)NCc2ccncc2)c(OC)c1	30	0.7	40	16	0.6
COc1ccc(S(=O)(=O)Nc2cc3c4c(oc3c3ccccc23)CCCC4=O)cc1	82*	0.2	46	57	0.5
CCCCN(C(=O)NC(=O)Nc1c(C)cc(C)cc1C)S(C)(=O)=O	25	0.7	37	3	0.6
CCCCn1nnc(NC(=O)COc2cc(C)ccc2C(C)C)n1	0	1	19	14	0.8
O=C(c1nn2c(C(F)(F)F)cc(-c3ccco3)nc2c1Br)N1CCCc2ccccc21	76*	0.2	79*	10	0.2
SMILES	CYP2C9 inhib	CYP2C9 act	CYP2C19 inh	Measles CPE	CYP2C19 activ
CCOC(=O)N1CCN(S(=O)(=O)c2cccc3cccnc23)CC1	-230	3.3*	91*	21	0.1
CCOc1ccccc1/C=c1\sc2ncnn2c1=O	-123	2.2*	0	21	1
O=C(/C=C/c1cccc([N+](=O)[O-])c1)NCCc1ccc(F)cc1	.	.	.	15	.
CCOc1ccc(NC2c3ccccc3C(=O)N2c2ccc(Cl)cn2)cc1 (stereo not drawn)	.	.	.	9	.
Cc1nn(C)c(C)c1S(=O)(=O)N(CC(=O)Nc1nccs1)c1ccc(C(C)C)cc1	.	.	.	3	.
Cc1ccc(C(=O)NCC(C)(C)N2CCOCC2)s1	2	1	55*	13	0.4
Cn1c(SCc2ccccc2)nnc1-c1ccc2c(c1)OCO2	-8	1.1	88*	15	0.1
